The values below come from ChEMBL document CHEMBL3433997, “St. Jude Leishmania screening dataset” (2016).

“And” between values parts separate entries of the source, which are not always exact repeats. Equal values may be shown once.

Common to all, as to type: functional
In assay [1] the target is Solute carrier family 2, facilitated glucose transporter member 1 (Homo sapiens) (UniProt P11166). The experiment in a line: ST_JUDE_LEISH: Cytotoxicity at 2uM final concentration against transgenic Leishmania Mexicana promastigotes LmGLUT1 that are glucose transport deficient and complemented with the human glucose transporter GLUT1. Activity is measured by DNA content using SYBR green in vitro.
Chain of Solute carrier family 2, facilitated glucose transporter member 1 (Homo sapiens) (P11166 whole entry): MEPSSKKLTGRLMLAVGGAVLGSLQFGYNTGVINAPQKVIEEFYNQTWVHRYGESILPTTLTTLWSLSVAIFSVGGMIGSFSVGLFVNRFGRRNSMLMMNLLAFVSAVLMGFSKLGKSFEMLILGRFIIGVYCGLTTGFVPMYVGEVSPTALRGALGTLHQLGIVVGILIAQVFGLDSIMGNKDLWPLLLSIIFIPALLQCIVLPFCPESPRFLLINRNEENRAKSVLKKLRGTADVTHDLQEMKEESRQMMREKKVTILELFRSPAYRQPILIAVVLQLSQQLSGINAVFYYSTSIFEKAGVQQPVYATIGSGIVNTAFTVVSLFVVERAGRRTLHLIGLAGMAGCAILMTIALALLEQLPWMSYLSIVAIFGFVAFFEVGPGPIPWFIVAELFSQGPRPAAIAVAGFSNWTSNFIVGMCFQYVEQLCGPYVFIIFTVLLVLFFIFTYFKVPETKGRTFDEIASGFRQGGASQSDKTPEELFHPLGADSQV

The target of assay [2] is Hexose transporter 1 (Plasmodium falciparum) (UniProt O97467). Briefly: ST_JUDE_LEISH: Cytotoxicity at 2uM final concentration against transgenic Leishmania Mexicana promastigotes LmPfHT that are glucose transport deficient and complemented with the Plasmodium falciparum hexose transporter. Activity is measured by DNA content using SYBR green in vitro.
The target in assay [3] is Glucose transporter (Leishmania mexicana) (UniProt O61059). The experiment in a line: ST_JUDE_LEISH: Cytotoxicity at 2uM final concentration against transgenic Leishmania Mexicana promastigotes LmGT2 that are glucose transport deficient and complemented with the L. Mexicana glucose transporter 2. Activity is measured by DNA content using SYBR green in vitro.

Regarding `O=C(NCCC1CCN(CCc2c[nH]c3ccccc23)CC1)Nc1ccc(Cl)c(Cl)c1`, the inhibition worked out at 3.67% in assay [1], 2.49% in assay [2] and 3% in assay [3].

On to `Oc1ccc(Cl)cc1CN1CCC(CCOC(c2ccccc2)c2ccccc2)CC1`, for which the inhibition was determined as 9.61% in assay [1], 9.6% in assay [2] and 7.84% in assay [3].

In the case of `COc1ccc2nc(-c3ccc(F)cc3)cc([C@@H](O)[C@@H]3C[C@@H]4CCN3CC4C=NO)c2c1` (some centres not stated), the inhibition in assay [1] came out at 4.55%; in assay [2], 4.75%; in assay [3], 3.7%.

Consider `O=C(/C=C/c1cccs1)NC1CCC(CN2CCC(c3c[nH]c4ccccc34)CC2)CC1` (configuration not stated), for which the inhibition came to 4.14% in assay [1], 5.22% in assay [2] and 2.51% in assay [3].

`CCC1CN2CCc3cc(OC)c(OC)cc3C2CC1CC1NCCc2cc(OC)c(OC)cc21` (configuration not stated): the inhibition in assay [1] was 96.6%; in assay [2], 96%; in assay [3], 93.1%.

For the compound `CSc1ccc(C[C@@H](C)NC[C@H](O)c2cccc(Cl)c2)cc1`, the inhibition amounted to 2.36% in assay [1], 1.34% in assay [2] and 2.94% in assay [3].

On to `CC[C@H]1CN2CC[C@H]1C[C@H]2[C@H](O)c1cc(N2CCCC(CO)C2)nc2ccc(OC)cc12` (some centres not stated), for which the inhibition was 2.62% in assay [1], 1.73% in assay [2] and 0.11% in assay [3].

Regarding `O=C(Cc1cc(=O)oc2cc(O)ccc12)N1CCC(CN2CCC(c3c[nH]c4ccccc34)CC2)CC1`, the inhibition in assay [1] is 4.12%; in assay [2] it was 5.46%; in assay [3], 5%.

Consider `CCOC(C(=O)OCCN(C(C)C)C(C)C)(c1ccccc1)c1ccccc1`, for which the inhibition was -0.14% in assay [1], 0.41% in assay [2] and -0.37% in assay [3].

For `CC[C@H]1CN2CC[C@@H]1C[C@@H]2[C@@H](O)c1cc(-c2ccc(F)cc2)nc2ccc(OC)cc12`, the inhibition came to 4.08% in assay [1], 3.07% in assay [2] and 5.29% in assay [3].

As for `COc1ccc(C(=O)c2ccc3[nH]cc(C4=CCN(C)CC4)c3c2)cc1`, the values for the inhibition in assay [1], in assay [2] and in assay [3] were -0.74%, -1.41% and 0.07%, respectively.

`COc1ccc(F)cc1-c1csc(N(c2ccc(F)cc2)C2CCNCC2)n1`: the results for the inhibition in assay [1], in assay [2] and in assay [3] were 1.56%, 0.21% and 0.05%, respectively.

Turning to `O=C1Nc2cccc3c2C1(CCCCN1CC=C(c2c[nH]c4ncccc24)CC1)CCC3` (configuration not stated), the figures for the inhibition in assay [1], in assay [2] and in assay [3] were 5.83%, 4.08% and 3.96%, respectively.

Turning to `N#Cc1c(Cl)cccc1Oc1ccc(S(=O)(=O)NC2CCC(CN3CCC(c4c[nH]c5ccccc45)CC3)CC2)cc1` (configuration not stated), the inhibition in assay [1] was 0.9% and 1.4%; in assay [2], 1.87% and 1.07%; in assay [3], 0.19% and -0.57%.

Consider `FC(F)(F)c1cccc(N2CCC(CN3CCC(c4c[nH]c5ccccc45)CC3)CC2)n1`, for which the inhibition in assay [1] was 7.61%; in assay [2] it was 6.91%; in assay [3] it was 7.85%.

Consider `CC(C)(C)c1cc(/C=C/C(=O)NC2CCC(CN3CCC(c4c[nH]c5ccccc45)CC3)CC2)cc(C(C)(C)C)c1O` (configuration not stated), for which the inhibition in assay [1] was 2.87% and 2.94%; in assay [2] it was 0.49% and 5.11%; in assay [3], -0.51% and 1.19%.

`CC(Cc1ccc(CSC(C)C)cc1)NCC(O)c1cccc(Cl)c1` (configuration not stated): the inhibition was 3.54% in assay [1], 3.54% in assay [2] and 3.37% in assay [3].

Regarding `CC(C)CCNC(=O)c1cc(C(=O)c2cc(F)ccc2O)cn(CCC(C)C)c1=O`, the inhibition amounted to 3.21% in assay [1], 2.53% in assay [2] and 6.46% in assay [3].

For `COc1ccc(-c2ccccc2)cc1NC(=S)NC1CCC(CN2CCC(c3c[nH]c4ccccc34)CC2)CC1` (configuration not stated), the inhibition in assay [1] was 3.8% and 4.09%; in assay [2], 2.57% and 3.78%; in assay [3] it was 0.72% and 3.03%.

Turning to `CCOC(C(=O)OCC1CCCN1C(C)C)(c1ccccc1)c1ccccc1` (configuration not stated), the inhibition in assay [1] worked out at 3.57%; in assay [2], 3.09%; in assay [3] it was 1.53%.

In the case of `CC[C@H]1CN2CC[C@H]1C[C@H]2[C@H](O)c1cc(-c2ccc(SC)cc2)nc2ccc(OC)cc12`, the inhibition in assay [1] is 4.44%; in assay [2] it was 4.13%; in assay [3], 7.64%.

With `COCC(=O)N(Cc1ccccc1-c1cccc(CNCCc2ccccc2)c1)C1CCN(Cc2ccccc2)CC1`, the figures for the inhibition in assay [1], in assay [2] and in assay [3] were 0.81%, 0.92% and 3.9%, respectively.

Regarding `O=C(/C=C/c1ccc(F)c(C(F)(F)F)c1)N1CCC(CN2CCC(c3c[nH]c4ccccc34)CC2)CC1`, the figures for the inhibition in assay [1], in assay [2] and in assay [3] were 0.7%, 0.53% and 0.74%, respectively.

Regarding `Oc1ccc(CN2CCN(CCOC(c3ccccc3)c3ccc(Cl)cc3)CC2)cc1Cl` (configuration not stated), the inhibition was 5.8% in assay [1], 1.85% in assay [2] and -3.12% in assay [3].

As to `CN1CC=C(c2c[nH]c3ccc(OCc4ccccc4)cc23)CC1`, the inhibition in assay [1] is 16.2%; in assay [2] it was 14.4%; in assay [3], 14.7%.

`Cc1[nH]c2ccccc2c1C1=CCN(CCCCC2(C)C(=O)Nc3ccccc32)CC1` (configuration not stated): the inhibition is 2.98% in assay [1], 2.07% in assay [2] and -0.37% in assay [3].

Turning to `O=C(c1cccs1)N(Cc1cccc(-c2ccc(CNC3CCCC3)cc2)c1)C1CCN(Cc2ccccc2)CC1`, the inhibition in assay [1] turned out to be 10.1%; in assay [2] it was 10%; in assay [3], 9.21%.

Consider `Oc1ccc(CN2CCN(CCOC(c3ccccc3)c3ccccc3)CC2)cc1Cl`, for which the values for the inhibition in assay [1], in assay [2] and in assay [3] were 0.53%, 3.98% and -1.69%, respectively.

Regarding `Cc1nc2ccccc2n1C1CC2CCC(C1)N2Cc1nccn1-c1ccccc1` (configuration not stated), the results for the inhibition in assay [1], in assay [2] and in assay [3] were 0.86%, 3.24% and 2.15%, respectively.

For the compound `O=C(c1cc(C(=O)NCc2ccc(Cl)cc2)c(=O)n(Cc2ccc(Cl)cc2)c1)c1cc(F)ccc1O`, the inhibition in assay [1] amounted to 2.53%; in assay [2], 1.86%; in assay [3], 1.19%.

Consider `Cc1[nH]c2ccccc2c1C1=CCN(CCCCCNC(=O)/C=C/c2ccc(Cl)c(Cl)c2)CC1`, for which the inhibition is 5.3% in assay [1], 5.72% in assay [2] and 5.48% in assay [3].

`COC(=O)c1ccc(CC(C)NCC(O)c2cccc(C(F)(F)F)c2)cc1F` (configuration not stated): the inhibition in assay [1] came out at 2.16%; in assay [2], 2.23%; in assay [3] it was 2.51%.

Take `COc1ccc2[nH]cc(C3=CCN(Cc4ccccc4)CC3)c2c1`: the inhibition is 3.41% in assay [1], 2.34% in assay [2] and 2.21% in assay [3].

On to `CN(c1ccnc(Nc2ccc(CS(C)(=O)=O)cc2)n1)C1CCN(Cc2ccccc2)CC1`, for which the inhibition in assay [1] amounted to 2.04%; in assay [2], 2.62%; in assay [3] it was 1.21%.
